{
  "source": "paper PMC4336329",
  "about": "(PLoS ONE, 2015)",
  "note": "The campaign covered roughly 310,000 compounds. About 14,000 (4.5%) showed an effect of 50% or more. Effects have a minus sign here. This is one part of a sample in which strong results are shown more often than they occur.",
  "data": [
    {"target": "human ether-à-go-go-related gene (hERG) potassium channel (human, UniProt Q12809)", "sequence (Q12809 whole entry, looked up)": "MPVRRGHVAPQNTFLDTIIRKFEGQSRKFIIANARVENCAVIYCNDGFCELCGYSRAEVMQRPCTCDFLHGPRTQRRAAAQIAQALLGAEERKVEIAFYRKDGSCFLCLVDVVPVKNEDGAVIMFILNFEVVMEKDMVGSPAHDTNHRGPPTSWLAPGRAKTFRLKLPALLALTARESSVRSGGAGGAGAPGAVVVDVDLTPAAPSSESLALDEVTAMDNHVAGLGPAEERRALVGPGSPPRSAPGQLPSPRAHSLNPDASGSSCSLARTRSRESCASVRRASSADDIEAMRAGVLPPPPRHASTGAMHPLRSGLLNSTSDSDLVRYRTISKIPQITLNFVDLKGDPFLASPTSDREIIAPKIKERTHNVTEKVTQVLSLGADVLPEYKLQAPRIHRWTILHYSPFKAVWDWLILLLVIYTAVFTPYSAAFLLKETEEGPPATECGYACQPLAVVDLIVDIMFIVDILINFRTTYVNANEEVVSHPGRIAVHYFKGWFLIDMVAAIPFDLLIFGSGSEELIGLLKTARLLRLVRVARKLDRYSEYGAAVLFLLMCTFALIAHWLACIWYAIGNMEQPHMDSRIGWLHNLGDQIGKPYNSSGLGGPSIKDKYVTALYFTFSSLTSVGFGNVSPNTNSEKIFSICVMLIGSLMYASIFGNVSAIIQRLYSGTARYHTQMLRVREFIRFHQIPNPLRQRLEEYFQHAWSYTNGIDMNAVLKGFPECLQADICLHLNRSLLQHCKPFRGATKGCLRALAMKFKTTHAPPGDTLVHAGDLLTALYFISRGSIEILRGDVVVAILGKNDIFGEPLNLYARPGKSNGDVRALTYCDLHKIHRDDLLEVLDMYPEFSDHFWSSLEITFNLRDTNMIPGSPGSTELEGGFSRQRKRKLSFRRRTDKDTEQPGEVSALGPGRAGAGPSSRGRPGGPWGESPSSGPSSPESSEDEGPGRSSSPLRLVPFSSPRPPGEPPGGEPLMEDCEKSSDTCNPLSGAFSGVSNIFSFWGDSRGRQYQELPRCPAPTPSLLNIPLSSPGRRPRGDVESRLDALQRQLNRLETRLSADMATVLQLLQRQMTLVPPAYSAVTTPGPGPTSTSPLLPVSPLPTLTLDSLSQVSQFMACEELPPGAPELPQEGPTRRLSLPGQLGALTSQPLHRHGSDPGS", "test": "primary screen, population patch clamp on CHO cells stably expressing hERG; higher = less effect of the substance", "units": {"hERG current change (%, negative = inhibition) at 10uM": "%"}, "values": [
      {"molecule": "Cc1ccc(C2Nc3ccccc3C(=O)N2Cc2ccco2)cc1", "note": "(centres unmarked);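 note: peak tail current of the secondary pulse compared with the same well before compound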", "hERG current change (%, negative = inhibition) at 10uM": -32.5},
      {"molecule": "COc1ccc(CC(=O)NCCS(=O)(=O)N2CCN(c3ccccc3OC)CC2)cc1", "hERG current change (%, negative = inhibition) at 10uM": -17.1},
      {"molecule": "CCC(C)Sc1ccc([C@H]2N[C@@](C)(C(=O)OC)[C@H]3C(=O)N(CC)C(=O)[C@@H]23)cc1.O=C(O)C(F)(F)F", "note": "(some centres unmarked)", "hERG current change (%, negative = inhibition) at 10uM": 7.25},
      {"molecule": "CCN1CCN(Cc2nc3ccc([N+](=O)[O-])cc3c(=O)n2-c2ccccc2F)CC1", "hERG current change (%, negative = inhibition) at 10uM": 17.9},
      {"molecule": "CC(=O)c1cc(NC(=O)c2ccccc2)c(=O)oc1/C=C/N(C)C", "hERG current change (%, negative = inhibition) at 10uM": -12.1},
      {"molecule": "CC(=O)Nc1ccc(C(=O)CSc2nc3ccccc3n2CC(=O)N2CCCC2)cc1", "hERG current change (%, negative = inhibition) at 10uM": 11.1},
      {"molecule": "Cc1noc(C)c1C(=O)Nc1cccc(S(=O)(=O)N2CCCCC2)c1", "hERG current change (%, negative = inhibition) at 10uM": -10.6},
      {"molecule": "CCc1ccc(NC2CC(=O)N(CCc3ccc(OC)c(OC)c3)C2=O)cc1", "note": "(centres unmarked)", "hERG current change (%, negative = inhibition) at 10uM": -13.4},
      {"molecule": "CCn1c(=O)c(C(=O)NNC(=O)c2cccc(Cl)c2)c(O)c2ccccc21", "hERG current change (%, negative = inhibition) at 10uM": 32.4},
      {"molecule": "CN1CCN(c2ccccc2NC(=O)Cc2cn(C)c3ccccc23)CC1", "hERG current change (%, negative = inhibition) at 10uM": -59.5},
      {"molecule": "Cc1c(NC(=O)c2cccc(F)c2)c(=O)n(-c2ccccc2)n1C", "hERG current change (%, negative = inhibition) at 10uM": 20.5},
      {"molecule": "CCC1CCCCN1C(=O)CSc1nc(C)cc(C)n1", "note": "(centres unmarked)", "hERG current change (%, negative = inhibition) at 10uM": -12.8},
      {"molecule": "O=C(NCCN1CCOCC1)C(=O)NCc1ccco1", "hERG current change (%, negative = inhibition) at 10uM": 19.5},
      {"molecule": "Cl.c1ccc(OCCOCCN2CCc3ccccc3C2)cc1", "hERG current change (%, negative = inhibition) at 10uM": -42.8},
      {"molecule": "CS(=O)c1ccccc1COC(=O)Nc1ccccc1", "note": "(centres unmarked)", "hERG current change (%, negative = inhibition) at 10uM": 9.76},
      {"molecule": "CCC(C)C(NC(=O)OCc1ccccc1)C(=O)NCC(c1ccccc1)N(C)C", "note": "(centres unmarked)", "hERG current change (%, negative = inhibition) at 10uM": -7.1},
      {"molecule": "Cn1c(C(=O)N2CCCC(C(=O)NCc3cccs3)C2)cc2sccc21", "note": "(centres unmarked)", "hERG current change (%, negative = inhibition) at 10uM": -16.1},
      {"molecule": "COc1ccc(OCC(=O)N2CCC(Cc3ccccc3)CC2)cc1", "hERG current change (%, negative = inhibition) at 10uM": -36},
      {"molecule": "COc1ccc(CCNC(=O)Cn2cccc2C(=O)c2ccccc2C)cc1OC", "hERG current change (%, negative = inhibition) at 10uM": -16.3},
      {"molecule": "Cc1cc(NC(=O)C2CCCN2C(=O)Nc2c(C)cccc2C)ccc1-n1cnnn1", "note": "(centres unmarked)", "hERG current change (%, negative = inhibition) at 10uM": -10.9},
      {"molecule": "CN(CC(O)COCc1cccs1)C1CCCCC1", "note": "(centres unmarked)", "hERG current change (%, negative = inhibition) at 10uM": -12.1},
      {"molecule": "Cc1nc2ccccc2c2c1CC(C)S2", "note": "(centres unmarked)", "hERG current change (%, negative = inhibition) at 10uM": -16.8},
      {"molecule": "O=C(Nc1ccc(C(=O)N2CCCC2)cc1)c1ccc2c(c1)OCO2", "hERG current change (%, negative = inhibition) at 10uM": -0.403},
      {"molecule": "COc1ccc2cc(CCNC(=O)c3cccc([N+](=O)[O-])c3)c(=O)[nH]c2c1", "hERG current change (%, negative = inhibition) at 10uM": -79.2},
      {"molecule": "COc1ccc(CN2CCCN(C)CC2)c(OC)c1C", "hERG current change (%, negative = inhibition) at 10uM": 11.1},
      {"molecule": "Cc1ccc(C(=O)NNC(=O)CSc2nnc(-c3ccncc3)n2-c2ccc(C)cc2)cc1", "hERG current change (%, negative = inhibition) at 10uM": -51.4},
      {"molecule": "N#CCc1ccc(NC(=O)c2ccc(S(=O)(=O)N3CCOCC3)cc2)cc1", "hERG current change (%, negative = inhibition) at 10uM": 1.97},
      {"molecule": "O=C(NCc1ccc(Cl)cc1Cl)Nc1ccccc1", "hERG current change (%, negative = inhibition) at 10uM": 2.75},
      {"molecule": "O=C(CN1CCN(C(=O)C2CC2)CC1)Nc1cc(C(F)(F)F)cc(C(F)(F)F)c1", "hERG current change (%, negative = inhibition) at 10uM": -54.4},
      {"molecule": "O=C(O)CCCCCNC(=O)CSc1nnc(-c2ccco2)n1-c1ccccc1", "hERG current change (%, negative = inhibition) at 10uM": 11.9},
      {"molecule": "Cc1ccccc1NC(=S)N(CCN(C)C)C(C)c1ccco1", "note": "(centres unmarked)", "hERG current change (%, negative = inhibition) at 10uM": -12.1},
      {"molecule": "CCCCCCOc1ccc(/C(C)=N/NC2=NCCN2)cc1[N+](=O)[O-]", "hERG current change (%, negative = inhibition) at 10uM": -81.3},
      {"molecule": "Cl.O=C1CC(=C(c2ccccc2)c2ccccc2)C(=O)N1CCCCN1CCN(c2cccc(Cl)c2)CC1", "hERG current change (%, negative = inhibition) at 10uM": -46},
      {"molecule": "CC(=O)Nc1ccc(CN2CCCC(CCC(=O)NCc3ccccc3F)C2)cc1", "note": "(centres unmarked)", "hERG current change (%, negative = inhibition) at 10uM": -8.19},
      {"molecule": "CC1(C)Cc2c(sc(NC(=O)c3ccc(S(=O)(=O)N4CCCCCC4)cc3)c2C#N)C(C)(C)N1", "hERG current change (%, negative = inhibition) at 10uM": -65.8},
      {"molecule": "Cc1cc(C)c2nc(-c3cccnc3)cc(C(=O)NC(C)c3cnn(C)c3C)c2c1", "note": "(centres unmarked)", "hERG current change (%, negative = inhibition) at 10uM": -30.6},
      {"molecule": "NC(=S)Nc1ncc(C(F)(F)F)cc1Cl", "hERG current change (%, negative = inhibition) at 10uM": 12.2},
      {"molecule": "C[N+]12CCC(CC1)C(C(O)(c1cccc(Cl)c1)c1cccc(Cl)c1)C2.[I-]", "note": "(centres unmarked)", "hERG current change (%, negative = inhibition) at 10uM": 13.6},
      {"molecule": "COc1cc(C(CCN2CCCC2)c2c(OC)cc(OC)c3ccc(=O)oc23)cc(OC)c1OC", "note": "(centres unmarked)", "hERG current change (%, negative = inhibition) at 10uM": -69.2},
      {"molecule": "COc1cc(C(=O)OCCn2c(=O)c3c(ncn3CCN(C)C)n(C)c2=O)cc(OC)c1OC.Cl", "hERG current change (%, negative = inhibition) at 10uM": -2.6},
      {"molecule": "Cc1ccc(S(=O)(=O)NC2=NCN(CCOC(=O)c3ccc([N+](=O)[O-])cc3)CN2)cc1", "hERG current change (%, negative = inhibition) at 10uM": 12.7},
      {"molecule": "Cc1ccc(CN2CCN(Cc3nc4c(s3)CCCC4)CC2CCO)cc1", "note": "(centres unmarked)", "hERG current change (%, negative = inhibition) at 10uM": -55.3},
      {"molecule": "COc1ccc(-c2cc(C)no2)cc1S(=O)(=O)N(C)c1cccc(C)c1", "hERG current change (%, negative = inhibition) at 10uM": -82.5},
      {"molecule": "O=C(O)C(NS(=O)(=O)c1cccc2nsnc12)c1ccccc1", "note": "(centres unmarked)", "hERG current change (%, negative = inhibition) at 10uM": 16.1}
    ]}
  ]
}
